Assay results: PubChem BioAssay (EPA / NIEHS)
Where “and” joins values, the source holds several entries; their conditions need not be identical. Identical values can stand only once. Results filed as inconclusive are left out. Calls of active or inactive are those of the source. The calls were made as follows, unless noted: active = hit-call score of the fitted dose curve at least 0.9, where 1 is the maximum; inactive = score below 0.9.

How the values were obtained:
[1] = biological target: Estrogen-related receptor gamma (Homo sapiens) (UniProt P62508); test: ATG_ERRg_TRANS: Attagene TRANS-FACTORIAL HepG2 Assay for human Estrogen-Related Receptor gamma (ERRg) (AID 2282977; active = hit-call score of the fitted dose curve at least 0.9, where 1 is the maximum;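 also: hits increase reporter signal over DMSO so potencies reflect activators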); details: HepG2 Attagene TRANS reporter, ERRg transactivation
Summary of the method: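 Transfect HepG2 with multiple GAL4-UAS reporter transcription units; dose chemicals 24 h; isolate RNA, reverse-transcribe with oligo(dT), PCR-amplify, label with 6-FAM, digest with HpaI; size fragments by capillary electrophoresis. DMSO serves as negative control.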

[2] = BSK_3C_TissueFactor: BioMAP Diversity Plus: 3C Assay for Tissue Factor Biomarker Activity (AID 2282997); details: BioMAP 3C HUVEC, tissue factor biomarker readout; actives raise or lower the signal
Summary of the method: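 ELISA read-out of Tissue Factor levels on human umbilical vein endothelium collected 24 h after chemical dosing. Gain or loss of signal was fitted relative to DMSO.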

[3] = read-out: Interleukin-1 alpha (IL1a), IL1A (gene 3552); test: BSK_BE3C_IL1a: BioMAP Diversity Plus: BE3C Assay for Interleukin-1 alpha (IL1a) Biomarker Activity (AID 2283016); details: primary human bronchial epithelial cells; actives raise or lower the signal
Summary of the method: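 BE3C primary human bronchial epithelium; cpd 24 h; IL-1a by ELISA; bidirectional fit vs DMSO; parallel SRB (0.1% SRB, 10% TCA fix, 560 nm) for cytotoxicity.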

[4] = read-out: Monocyte Chemoattractant Protein-1 (MCP1), CCL2 (gene 6347); test: BSK_3C_MCP1: BioMAP Diversity Plus: 3C Assay for Monocyte Chemoattractant Protein-1 (MCP1) Biomarker Activity (AID 2283017); details: primary human endothelial cells (HUVEC); actives raise or lower the signal
Summary of the method: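 ELISA read-out of MCP-1 from human umbilical vein endothelial cell cultures harvested 24 h post-dosing. Gain or loss of signal was fitted relative to DMSO.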

[5] = read-out: Interleukin-8 (IL8), CXCL8 (gene 3576); test: BSK_3C_IL8: BioMAP Diversity Plus: 3C Assay for Interleukin-8 (IL8) Biomarker Activity (AID 2283020); details: primary human endothelial cells (HUVEC); actives raise or lower the signal
Summary of the method: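 ELISA read-out of IL-8 from human umbilical vein endothelium, measured 24 h after chemical dosing. Activity is expressed relative to DMSO negative control, with both increases and decreases fitted.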

[6] = BSK_3C_SRB: Viability Assessment in the BioMAP Diversity Plus: 3C Assay (AID 2283023); details: primary human endothelial cells (HUVEC);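 also: fitted both ways against DMSO so a hit may be signal rise or drop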
Summary of the method: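 Absorbance at 560 nm of sulforhodamine B-stained (0.1%) total protein served as a cytotoxicity readout in human umbilical vein endothelial cells, 24 h after chemical treatment. Signal was fitted bidirectionally relative to DMSO.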

[7] = read-out: Pselectin, SELP (gene 6403); test: BSK_4H_Pselectin: BioMAP Diversity Plus: 4H Assay for Pselectin Biomarker Activity (AID 2283026); details: primary human endothelial cells (HUVEC); actives raise or lower the signal
Summary of the method: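 ELISA read-out of P-selectin on human umbilical vein endothelium after 24 h of dosing. Values derive from bidirectional fitting relative to DMSO. Parallel SRB protein staining flagged overt cytotoxicity.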

[8] = BSK_4H_SRB: Viability Assessment in the BioMAP Diversity Plus: 4H Assay (AID 2283027); details: primary human endothelial cells (HUVEC);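 also: cells exposed to compound for 24 h before staining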;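 as to AC50: curves fitted both ways versus DMSO so AC50 may be loss or gain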
Summary of the method: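 Absorbance at 560 nm of SRB-stained total protein served as the viability read-out in confluent primary human umbilical vein endothelium 24 h after chemical treatment. Curves were fitted bidirectionally against DMSO as negative control.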

[9] = read-out: Human Leukocyte Antigen - DR isotype (HLADR), HLA-DRA (gene 3122); test: BSK_BE3C_HLADR: BioMAP Diversity Plus: BE3C Assay for Human Leukocyte Antigen - DR isotype (HLADR) Biomarker Activity (AID 2283032); details: primary human bronchial epithelial cells; actives raise or lower the signal
Summary of the method: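 ELISA read-out of HLA-DR on human lung bronchial epithelial primary cells, measured 24 h post-dosing. Both increases and decreases were scored relative to DMSO vehicle.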

[10] = read-out: Monokine induced gamma interferon (MIG), CXCL9 (gene 4283); test: BSK_BE3C_MIG: BioMAP Diversity Plus: BE3C Assay for Monokine induced gamma interferon (MIG) Biomarker Activity (AID 2283035); details: primary human bronchial epithelial cells; actives raise or lower the signal
Summary of the method: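 MIG level was determined by ELISA after 24 h chemical treatment of primary human bronchial epithelial cells. Values were fitted bidirectionally with DMSO as the negative control and activity baseline.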

[11] = read-out: Human Leukocyte Antigen - DR isotype (HLADR), HLA-DRA (gene 3122); test: BSK_CASM3C_HLADR: BioMAP Diversity Plus: CASM3C Assay for Human Leukocyte Antigen - DR isotype (HLADR) Biomarker Activity (AID 2283043); details: primary human coronary artery smooth muscle cells; actives raise or lower the signal;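 also: cell-surface HLA-DR protein level quantified by ELISA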
[12] = read-out: Macrophage colony-stimulating factor (MCSF), CSF1 (gene 1435); test: BSK_CASM3C_MCSF: BioMAP Diversity Plus: CASM3C Assay for Macrophage colony-stimulating factor (MCSF) Biomarker Activity (AID 2283044); details: primary human coronary artery smooth muscle cells; actives raise or lower the signal;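 also: M-CSF protein amount quantified by ELISA after 24 h exposure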
[13] = read-out: serum amyloid A (SAA), SAA1 (gene 6288); test: BSK_CASM3C_SAA: BioMAP Diversity Plus: CASM3C Assay for serum amyloid A (SAA) Biomarker Activity (AID 2283049); details: primary human coronary artery smooth muscle cells; actives raise or lower the signal;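 also: SAA protein level quantified by ELISA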
[14] = BSK_CASM3C_SRB: Viability Assessment in the BioMAP Diversity Plus: CASM3C Assay (AID 2283050); details: primary human coronary artery smooth muscle cells;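 also: total protein by SRB staining as cytotoxicity measure in parallel cultures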
[15] = read-out: Vascular cell adhesion molecule 1 (VCAM1), VCAM1 (gene 7412); test: BSK_CASM3C_VCAM1: BioMAP Diversity Plus: CASM3C Assay for Vascular cell adhesion molecule 1 (VCAM1) Biomarker Activity (AID 2283055); details: primary human coronary artery smooth muscle cells; actives raise or lower the signal;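 also: VCAM-1 protein level quantified by ELISA on the cells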
[16] = read-out: Collagen III, COL3A1 (gene 1281); test: BSK_hDFCGF_CollagenIII: BioMAP Diversity Plus: hDFCGF Assay for Collagen III Biomarker Activity (AID 2283056); details: primary human foreskin fibroblasts; actives raise or lower the signal
Summary of the method: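 ELISA read-out of collagen III from human skin fibroblast cultures sampled 24 h post-dosing. Values were derived by bidirectional fitting relative to the DMSO vehicle control.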

[17] = read-out: Interleukin-1 alpha (IL1a), IL1A (gene 3552); test: BSK_KF3CT_IL1a: BioMAP Diversity Plus: KF3CT Assay for Interleukin-1 alpha (IL1a) Biomarker Activity (AID 2283070); details: primary human keratinocytes with fibroblasts; actives raise or lower the signal
Summary of the method: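 Chemicals were dosed onto co-cultured human keratinocytes and foreskin fibroblasts, IL-1a was quantified by ELISA at 24 h, and activity was fitted in both directions relative to DMSO controls.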

[18] = read-out: Matrix Metallopeptidase 9 (MMP9), MMP9 (gene 4318); test: BSK_KF3CT_MMP9: BioMAP Diversity Plus: KF3CT Assay for Matrix Metallopeptidase 9 (MMP9) Biomarker Activity (AID 2283074); details: primary human keratinocytes with fibroblasts; actives raise or lower the signal;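 as to AC50: MMP9 protein level quantified by ELISA in the co-culture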
Summary of the method: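 Human keratinocyte/foreskin fibroblast co-culture; compound added; 24 h; MMP-9 by ELISA; bidirectional fit vs DMSO baseline.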

[19] = read-out: Monocyte Chemoattractant Protein-1 (MCP1), CCL2 (gene 6347); test: BSK_LPS_MCP1: BioMAP Diversity Plus: LPS Assay for Monocyte Chemoattractant Protein-1 (MCP1) Biomarker Activity (AID 2283081); details: primary human HUVEC with PBMC; actives raise or lower the signal;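 as to AC50: co-culture stimulated with LPS; secreted MCP-1 protein quantified by ELISA in culture supernatant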
Summary of the method: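 Human endothelial–PBMC co-cultures were dosed with chemical, then LPS-driven MCP-1 levels were quantified by ELISA at 24 h. Activity in either direction was fitted versus DMSO negative control.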

[20] = read-out: Tumor necrosis factor (Homo sapiens) (UniProt P01375); test: BSK_LPS_TNFa: BioMAP Diversity Plus: LPS Assay for Tumour Necrosis Factor alpha (TNFa) Biomarker Activity (AID 2283085); details: primary human HUVEC with PBMC; actives raise or lower the signal;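 as to AC50: TNFa protein level quantified by ELISA in the co-culture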
Summary of the method: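 Read-out is ELISA of TNFa in primary human endothelial cell–PBMC co-cultures at 24 h after compound. Activity in either direction was fitted against DMSO.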

Measured: AC50

Estrogen-related receptor gamma (Homo sapiens), sequence (P62508 whole entry, looked up, the tested form may be a part): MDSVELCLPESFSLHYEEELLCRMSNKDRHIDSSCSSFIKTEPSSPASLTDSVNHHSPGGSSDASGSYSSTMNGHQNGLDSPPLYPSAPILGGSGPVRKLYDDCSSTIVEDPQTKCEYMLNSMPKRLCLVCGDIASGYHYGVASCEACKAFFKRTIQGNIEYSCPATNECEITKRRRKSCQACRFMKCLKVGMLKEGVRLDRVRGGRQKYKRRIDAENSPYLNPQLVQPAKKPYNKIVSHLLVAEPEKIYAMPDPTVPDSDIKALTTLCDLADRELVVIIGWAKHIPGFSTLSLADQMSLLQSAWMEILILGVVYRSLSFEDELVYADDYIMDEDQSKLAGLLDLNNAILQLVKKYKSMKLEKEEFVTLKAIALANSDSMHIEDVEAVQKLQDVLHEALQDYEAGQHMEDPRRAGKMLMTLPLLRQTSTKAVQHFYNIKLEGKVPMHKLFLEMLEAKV
Tumor necrosis factor (Homo sapiens), sequence (P01375 whole entry, looked up): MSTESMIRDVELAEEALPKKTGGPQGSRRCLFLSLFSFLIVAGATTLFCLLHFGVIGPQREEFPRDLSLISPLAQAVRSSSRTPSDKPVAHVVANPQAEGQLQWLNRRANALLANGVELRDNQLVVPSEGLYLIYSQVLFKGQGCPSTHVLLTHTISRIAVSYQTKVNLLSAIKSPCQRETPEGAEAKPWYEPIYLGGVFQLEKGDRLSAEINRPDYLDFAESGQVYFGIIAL

C=CC(=O)OCC(CC)CCCC (stereo not drawn)
active: [2] 28.9 µM | [4] 20 µM | [5] 20 µM | [14] 31.7 µM | [15] 20 µM | [16] 20 µM | [17] 6.47 µM | [19] 0.016 µM
inactive: all other assays above

CC(C)(c1cc(Cl)c(O)c(Cl)c1)c1cc(Cl)c(O)c(Cl)c1
active: [2] 24.2 µM | [3] 5.29 µM | [4] 12.3 µM | [5] 20 µM | [6] 9.54 µM | [7] 27.8 µM | [8] 29 µM | [9] 9.27 µM | [10] 7.45 µM | [11] 27.9 µM | [12] 20 µM | [13] 32.1 µM | [14] 31.6 µM | [15] 20 µM | [16] 29.6 µM | [17] 9.44 µM | [18] 8.32 µM | [19] 31.3 µM | [20] 31.4 µM

COc1ccc(CO)cc1
not listed: [1]
inactive: all other assays above

Oc1ccc(C2(c3ccc(O)cc3)c3ccccc3-c3ccccc32)cc1
active: [2] 12.7 µM and 12.5 µM | [3] 5.35 µM and 5.31 µM | [4] 13.2 µM and 12 µM | [5] 17.2 µM and 20 µM | [6] 6.97 µM and 8.38 µM | [7] 3.01 µM and 5.41 µM | [8] 11.9 µM | [9] 0.15 µM | [10] 5.44 µM and 5.43 µM | [11] 3.97 µM and 2.88 µM | [12] 11.1 µM and 20 µM | [13] 20 µM | [14] 20 µM | [15] 3.97 µM | [16] 2.68 µM and 2.27 µM | [17] 8.68 µM and 6.35 µM | [18] 5.39 µM and 5.41 µM | [19] 16.5 µM and 14.2 µM | [20] 30.9 µM and 36.3 µM

CC1(C)CC(=O)CC(C)(C)N1[O]
inactive: [1]

O=CNC(N1CCN(C(NC=O)C(Cl)(Cl)Cl)CC1)C(Cl)(Cl)Cl (stereo not drawn)
inactive: [1]

CC(=O)/C=C/c1ccccc1
active: [9] 3.97 µM
not listed: [1]
inactive: all other assays above

CC(C)CCCCCCCOP(=O)(Oc1ccccc1)Oc1ccccc1
inactive: [10] | [11] | [13] | [15]
active: [2] 9.9 µM | [3] 5.34 µM | [4] 10.7 µM | [5] 20 µM | [6] 9.85 µM | [7] 15.1 µM | [8] 20 µM | [9] 13.9 µM | [12] 0.173 µM | [14] 20 µM | [16] 5.29 µM | [17] 11.3 µM | [18] 11.2 µM | [19] 20 µM | [20] 30.4 µM

Cc1ccccc1CCl
inactive: [1]

CCCCCCCCCCCC#N
active: [4] 36.2 µM | [5] 20.6 µM | [6] 34.1 µM | [7] 20.6 µM | [8] 30.3 µM | [14] 29.3 µM | [15] 20.6 µM | [20] 36.4 µM
not listed: [1]
inactive: all other assays above

O=P1(NCCCl)OCCCN1CCCl (stereo not drawn)
not listed: [1]
inactive: all other assays above

CCOP(=O)(OCC)OCC
inactive: [1]

C=CC(=O)OCCCCOC(=O)C=C
inactive: [1]
